A word on the viability: it is a read-out of living cells in per cent, often relative to untreated cells.

The values that follow come from PubChem BioAssay.

Several values for one entry are separate records, joined by “and”; a condition that tells them apart may be missing. Equal values may be shown once. Activity calls are given as the source filed them.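 The calls were made as follows, unless noted: active = normalized viability below 100% at a tested concentration; inactive = the rest.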

The nature of experiment [1]: viability loss with induced miR-34 in A549 – imaging, A549 dox-inducible miR-34, nuclei and caspase counts, primary screen (AID 1347080;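 active = compounds whose cell count with miR-34 switched on is under 0.7 times the count with it off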). The note with it: A549 miR-34 inducible, Hoechst nuclei count, 48 h.
Experiment [2] is described as follows: MELAS cybrid and Rieske KO viability enhancers – cell-based, MELAS cybrids, Rieske KO mouse fibroblasts, CellTiter-Glo, primary screen (AID 1508586;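 active = mean z-score across replicates of 1.96 or higher in either the MELAS or the Rieske mutant cell line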;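 also: z relative to plate mean and SD of compound and empty wells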). The settings on record: low glucose. Background: Cellular ATP, detected with luciferase, serves as a proxy for viable cell number.
Experiment [3] can be described thus: galactose survival enhancers in mitochondrial complex I cybrids – cell-based, galactose medium, ATP luminescence, primary screen (AID 1645843;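 active = z-score of at least 1.8 in each of two replicates, scored against plate mean and spread of sample wells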;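 also: positive z means more ATP and so rescue of galactose-driven cybrid death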). The settings on record: complex I mutant cybrid cells, 72 h, stronger effect = higher value.
Experiment [4] is described as follows: liver-stage malaria parasite load reduction – cell-based, known kinase inhibitor set, luminescence, hepatoma host viability (AID 624392; call rule not given here;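 also: infected cells incubated roughly two days before readout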). The note with it: Plasmodium liver stage in hepatoma cells, luciferase luminescence, concentration not given here; liver cell % of control: measured here: host liver cell viability; parasite % of control: stronger effect = lower value.

Experiment [5] can be described thus: drug combination growth inhibition, ovarian cancer – cell-based, oncology-focused library, rucaparib conditional, profiling panel (AID 1508598). The note with it: patient-derived ovarian cancer cells, CellTiter-Glo viability, 144 h, stronger effect = lower value.
The mark [6] stands for this setting: stronger effect = lower value, cell number ratio, induced over uninduced.
Where [7] appears, read: measured here: relative caspase fold change +Dox/-Dox.
Where [8] appears, read: measured here: total cells with miR-34 induction, stronger effect = lower value.
Where [9] appears, read: measured here: total cells without miR-34 induction.
Where [10] appears, read: MELAS cybrid survival, CellTiter-Glo 48 h, stronger effect = higher value.
Where [11] appears, read: Rieske KO mouse fibroblast survival, CellTiter-Glo 72 h.

`Cc1nc(CCNC(=O)Nc2nnc(-c3cccs3)s2)sc1C`: the values for the fold change in experiment [1] (setting [6]) and in experiment [1] (setting [7]) were 0.877 (inactive) and 1.44, respectively. Also, the cell count in experiment [1] (setting [8]) worked out at 7610; in experiment [1] (setting [9]), 8680. The values for the z-score in experiment [2] (setting [10]), in experiment [2] (setting [11]) and in experiment [3] were -0.443 (inactive), -0.248 and 0.645 (inactive), respectively.

As to `Cc1ccc(NC(=O)c2ccc(CN3CCN(C)CC3)cc2)cc1Nc1nc(-c2cccnc2)cs1`, the liver cell % of control in experiment [4] is 46.6% and 78.6% and 98.8%. In addition, the parasite % of control in experiment [4] was 29.5% (inactive) and 24.2% (inactive) and 36% (inactive). In addition, the fold change in experiment [1] (setting [6]) is 0.856 (inactive); in experiment [1] (setting [7]), 1.16. The cell count in experiment [1] (setting [8]) came to 5500; in experiment [1] (setting [9]), 6420. Besides, the results for the z-score in experiment [2] (setting [10]) and in experiment [2] (setting [11]) were -0.618 (inactive) and 0.938, respectively. Besides, the viability in experiment [5] (at 0.000305 µM, OCI-C5x cells, with rucaparib 10 µM, 100% = cells with rucaparib alone) was 103% (inactive); in experiment [5] (at 0.000305 µM, OCI-C5x cells, without rucaparib), 124% (inactive); in experiment [5] (at 0.000305 µM, OCI-P5x cells, with rucaparib 20 µM, 100% = cells with rucaparib alone), 105% (inactive); in experiment [5] (at 0.000305 µM, OCI-P5x cells, without rucaparib), 93.4% (active); in experiment [5] (at 0.00122 µM, OCI-C5x cells, with rucaparib 10 µM, 100% = cells with rucaparib alone), 105% (inactive); in experiment [5] (at 0.00122 µM, OCI-C5x cells, without rucaparib) it was 120% (inactive). Moreover, the viability is 109% (inactive) in experiment [5] (at 0.00122 µM, OCI-P5x cells, with rucaparib 20 µM, 100% = cells with rucaparib alone); 96.2% (active) in experiment [5] (at 0.00122 µM, OCI-P5x cells, without rucaparib); 112% (inactive) in experiment [5] (at 0.00488 µM, OCI-C5x cells, with rucaparib 10 µM, 100% = cells with rucaparib alone); 129% (inactive) in experiment [5] (at 0.00488 µM, OCI-C5x cells, without rucaparib); 102% (inactive) in experiment [5] (at 0.00488 µM, OCI-P5x cells, with rucaparib 20 µM, 100% = cells with rucaparib alone); 92.7% (active) in experiment [5] (at 0.00488 µM, OCI-P5x cells, without rucaparib). The viability is 109% (inactive) in experiment [5] (at 0.0195 µM, OCI-C5x cells, with rucaparib 10 µM, 100% = cells with rucaparib alone); 124% (inactive) in experiment [5] (at 0.0195 µM, OCI-C5x cells, without rucaparib); 99.3% (active) in experiment [5] (at 0.0195 µM, OCI-P5x cells, with rucaparib 20 µM, 100% = cells with rucaparib alone); 85.4% (active) in experiment [5] (at 0.0195 µM, OCI-P5x cells, without rucaparib); 100% (inactive) in experiment [5] (at 0.0781 µM, OCI-C5x cells, with rucaparib 10 µM, 100% = cells with rucaparib alone); 123% (inactive) in experiment [5] (at 0.0781 µM, OCI-C5x cells, without rucaparib). For the same compound, the viability in experiment [5] (at 0.0781 µM, OCI-P5x cells, with rucaparib 20 µM, 100% = cells with rucaparib alone) was 97% (active); in experiment [5] (at 0.0781 µM, OCI-P5x cells, without rucaparib), 92.9% (active); in experiment [5] (at 0.313 µM, OCI-C5x cells, with rucaparib 10 µM, 100% = cells with rucaparib alone), 113% (inactive); in experiment [5] (at 0.313 µM, OCI-C5x cells, without rucaparib), 124% (inactive); in experiment [5] (at 0.313 µM, OCI-P5x cells, with rucaparib 20 µM, 100% = cells with rucaparib alone) it was 102% (inactive); in experiment [5] (at 0.313 µM, OCI-P5x cells, without rucaparib), 84.1% (active). The viability in experiment [5] (at 1.25 µM, OCI-C5x cells, with rucaparib 10 µM, 100% = cells with rucaparib alone) is 106% (inactive); in experiment [5] (at 1.25 µM, OCI-C5x cells, without rucaparib) it was 130% (inactive); in experiment [5] (at 1.25 µM, OCI-P5x cells, with rucaparib 20 µM, 100% = cells with rucaparib alone), 91.9% (active); in experiment [5] (at 1.25 µM, OCI-P5x cells, without rucaparib) it was 87.9% (active); in experiment [5] (at 5 µM, OCI-C5x cells, with rucaparib 10 µM, 100% = cells with rucaparib alone), 129% (inactive); in experiment [5] (at 5 µM, OCI-C5x cells, without rucaparib), 138% (inactive). Besides, the viability is 84.2% (active) in experiment [5] (at 5 µM, OCI-P5x cells, with rucaparib 20 µM, 100% = cells with rucaparib alone) and 82% (active) in experiment [5] (at 5 µM, OCI-P5x cells, without rucaparib).

With `CCCCS(=O)(=O)CCC(=O)O`, the fold change is 0.879 (inactive) in experiment [1] (setting [6]) and 0.837 in experiment [1] (setting [7]). Further, the cell count in experiment [1] (setting [8]) came to 8330; in experiment [1] (setting [9]), 9470. The z-score is -0.282 (inactive) in experiment [2] (setting [10]), -0.71 in experiment [2] (setting [11]) and -0.155 (inactive) in experiment [3].

Consider `COc1cccc2c(=O)n(Cc3ccc4ncccc4c3)cnc12`, for which the fold change in experiment [1] (setting [6]) is 0.883 (inactive); in experiment [1] (setting [7]), 1.22. Also, the cell count in experiment [1] (setting [8]) is 8080; in experiment [1] (setting [9]), 9140. For the same compound, the z-score in experiment [2] (setting [10]) was -0.263 (inactive); in experiment [2] (setting [11]) it was -0.193; in experiment [3], -0.28 (inactive).

With `O=C(O)CC(O)CC(O)C=Cc1c(C2CC2)nc2ccccc2c1-c1ccc(F)cc1` (stereo unspecified), the fold change was 0.905 (inactive) and 0.948 (inactive) in experiment [1] (setting [6]); 0.849 and 0.847 in experiment [1] (setting [7]). The cell count was 771 and 1550 in experiment [1] (setting [8]); 852 and 1630 in experiment [1] (setting [9]). Besides, the z-score is 1.33 (inactive) in experiment [2] (setting [10]), -0.125 in experiment [2] (setting [11]) and -1.86 (inactive) in experiment [3].

`CC(C)=CCn1cnc(=N)c2[nH]cnc21`: the fold change in experiment [1] (setting [6]) was 0.911 (inactive); in experiment [1] (setting [7]), 0.79. The cell count in experiment [1] (setting [8]) came out at 8970; in experiment [1] (setting [9]), 9850. The z-score in experiment [2] (setting [10]) is -0.546 (inactive); in experiment [2] (setting [11]), -0.741; in experiment [3] it was 1.17 (inactive).

In the case of `Nc1nc(Nc2cccc(Cl)c2)sc1C(=O)c1ccc(F)cc1`, the fold change in experiment [1] (setting [6]) is 0.868 (inactive); in experiment [1] (setting [7]) it was 0.635. The figures for the cell count in experiment [1] (setting [8]) and in experiment [1] (setting [9]) were 7020 and 8090, respectively. Further, the z-score in experiment [2] (setting [10]) was 1.64 (inactive); in experiment [2] (setting [11]), 0.109; in experiment [3], -2.28 (inactive).

Take `Cc1c(CNC(=O)C(=O)c2c(-c3ccccc3)cc3ccccn23)cnn1C`: the figures for the fold change in experiment [1] (setting [6]) and in experiment [1] (setting [7]) were 0.827 (inactive) and 2.08, respectively. Also, the cell count in experiment [1] (setting [8]) turned out to be 7720; in experiment [1] (setting [9]), 9330. Besides, the z-score in experiment [2] (setting [10]) is 0.665 (inactive); in experiment [2] (setting [11]), -0.13; in experiment [3], 0.815 (inactive).

Take `CN1CCC(CN(C)Cc2ccc(-c3nc(-c4ccncc4)cc(=O)[nH]3)cc2)CC1`: the figures for the fold change in experiment [1] (setting [6]) and in experiment [1] (setting [7]) were 0.939 (inactive) and 1.26, respectively. Further, the results for the cell count in experiment [1] (setting [8]) and in experiment [1] (setting [9]) were 9330 and 9930, respectively. In addition, the z-score in experiment [2] (setting [10]) is 0.0899 (inactive); in experiment [2] (setting [11]), 0.164; in experiment [3], -0.495 (inactive).

For `CCCN1CCCCC1C(=O)Nc1c(C)cccc1C` (stereo unspecified), the fold change in experiment [1] (setting [6]) was 0.891 (inactive) and 0.942 (inactive); in experiment [1] (setting [7]) it was 1.17 and 1.76. Moreover, the cell count in experiment [1] (setting [8]) was 9320 and 9310; in experiment [1] (setting [9]), 10500 and 9880. In addition, the z-score in experiment [2] (setting [10]) was 0.0955 (inactive); in experiment [2] (setting [11]), -0.512; in experiment [3] it was 0.57 (inactive).

For `c1ccc2c(CCc3ccncc3)c[nH]c2c1`, the fold change is 0.863 (inactive) in experiment [1] (setting [6]) and 0.826 in experiment [1] (setting [7]). Also, the values for the cell count in experiment [1] (setting [8]) and in experiment [1] (setting [9]) were 7350 and 8520, respectively. Further, the z-score in experiment [2] (setting [10]) is 1.96 (inactive); in experiment [2] (setting [11]) it was -0.242; in experiment [3], -0.71 (inactive).

In the case of `O=C(Nc1c[nH]c2ccccc12)c1cccnc1`, the fold change is 0.884 (inactive) in experiment [1] (setting [6]) and 1.08 in experiment [1] (setting [7]). Moreover, the cell count in experiment [1] (setting [8]) was 8140; in experiment [1] (setting [9]), 9200. The figures for the z-score in experiment [2] (setting [10]), in experiment [2] (setting [11]) and in experiment [3] were -0.289 (inactive), -0.312 and 1.14 (inactive), respectively.

Take `CC(C)n1cc(-c2cc(C(=O)N(C)Cc3cccnc3)c3ccc(F)cc3n2)cn1`: the fold change in experiment [1] (setting [6]) was 0.916 (inactive); in experiment [1] (setting [7]), 1.28. Besides, the cell count in experiment [1] (setting [8]) was 9850; in experiment [1] (setting [9]), 10700. Besides, the z-score was -0.603 (inactive) in experiment [2] (setting [10]), 1.43 in experiment [2] (setting [11]) and -0.355 (inactive) in experiment [3].

With `CN1CCN(Cc2ccc3nonc3c2)CC1CCO` (stereo unspecified), the fold change was 0.893 (inactive) in experiment [1] (setting [6]) and 1.09 in experiment [1] (setting [7]). For the same compound, the figures for the cell count in experiment [1] (setting [8]) and in experiment [1] (setting [9]) were 8970 and 10000, respectively. In addition, the z-score is -0.262 (inactive) in experiment [2] (setting [10]), -0.13 in experiment [2] (setting [11]) and -0.35 (inactive) in experiment [3].
